Some test systems named below: HCT-15 colon; HT29 colon; SNB-75 CNS; SNB-19 CNS; U251 CNS; PC-3 prostate; SK-MEL-5 melanoma; UACC-62 melanoma; LOX IMVI melanoma; SK-MEL-28 melanoma; SK-MEL-2 melanoma; EKVX NSCLC; SN12C renal; UO-31 renal; TK-10 renal; ACHN renal; CAKI-1 renal; A498 renal; CCRF-CEM leukemia; MOLT-4 leukemia.
Assay in all cases: NCI-60 one-dose screen, 48 h (100 = growth as untreated, 0 = no growth, -100 = all killed)
Conditions in all cases: 10 µM unless noted

Compounds without any hit were thinned out: in the full panel of roughly 83,000, 20% have a hit.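 Values shown are percent growth following 48 h exposure of cells in 96-well plates to a single concentration of compound; below 10 was considered active.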 Values without a mark were called inactive. Calls of active or inactive are those of the source.

Consider `CCOC(=O)c1c(SC)nn(-c2cc(=O)[nH]c3ccc(Br)cc23)c1N`, for which the growth with HCT-15 colon was 106%; in the experiment on HT29 colon, 107%; with SNB-75 CNS it was 94%; in the experiment with SNB-19 CNS it was 101%; in the experiment with U251 CNS, 94.1%; in the experiment with PC-3 prostate it was 94.2%. Moreover, the growth with SK-MEL-5 melanoma is 101%; with UACC-62 melanoma it was 102%; with LOX IMVI melanoma it was 90.1%; in the experiment with SK-MEL-28 melanoma, 117%; with SK-MEL-2 melanoma, 99%; in the experiment on EKVX NSCLC, 88.2%. Besides, the growth with SN12C renal is 108%; with UO-31 renal it was 81%; in the experiment on TK-10 renal, 110%; in the experiment on ACHN renal it was 98.3%; in the experiment on CAKI-1 renal it was 87.2%; in the experiment on A498 renal it was 110%. Moreover, the growth with CCRF-CEM leukemia and in the experiment with MOLT-4 leukemia was 111% throughout.

Turning to `O=C(Nc1ccc(Cl)cc1)Nc1ccc(Cl)c(Cl)c1`, the growth was 3.42% (active) in the experiment with HCT-15 colon; 28.6% in the experiment on HT29 colon; 51.7% in the experiment on SNB-75 CNS; 15.9% with SNB-19 CNS; 8.94% (active) in the experiment with U251 CNS; 9.37% (active) in the experiment with PC-3 prostate. The growth in the experiment with SK-MEL-5 melanoma is 24.1%; in the experiment on UACC-62 melanoma it was 5.98% (active); in the experiment with LOX IMVI melanoma, 7.43% (active); in the experiment with SK-MEL-28 melanoma it was 35.4%; with SK-MEL-2 melanoma, 13.3%; with EKVX NSCLC it was 18.8%. Also, the growth in the experiment with SN12C renal was 6.47% (active); with UO-31 renal it was 9.73% (active); in the experiment with TK-10 renal, 12.5%; in the experiment with ACHN renal, -9.93% (active); in the experiment on CAKI-1 renal, -1.31% (active); in the experiment on A498 renal, 11.4%. Moreover, the growth in the experiment with CCRF-CEM leukemia was 6.06% (active); in the experiment on MOLT-4 leukemia, 6.56% (active).

On to `O=C(CN1CCOCC1)Nc1ccc2ncnc(Nc3ccc(Oc4cccc(C(F)(F)F)c4)c(Cl)c3)c2c1`, for which the growth was 52.2% with HCT-15 colon; 54% in the experiment with HT29 colon; 73.7% in the experiment on SNB-75 CNS; 61.9% in the experiment with SNB-19 CNS; 62.4% in the experiment on U251 CNS; 44.5% in the experiment on PC-3 prostate. Further, the growth is 58.9% in the experiment with SK-MEL-5 melanoma; 71% in the experiment with UACC-62 melanoma; 43.8% in the experiment with LOX IMVI melanoma; 77.1% with SK-MEL-28 melanoma; 75.9% with SK-MEL-2 melanoma; 22% with EKVX NSCLC. Also, the growth with SN12C renal is 38.4%; with UO-31 renal, 22.5%; in the experiment with TK-10 renal it was 38.4%; in the experiment on ACHN renal it was 19%; with CAKI-1 renal it was 33.8%; with A498 renal, 10.1%. In addition, the growth was 58.4% in the experiment on CCRF-CEM leukemia and 37.5% in the experiment on MOLT-4 leukemia.

On to `CC(=O)c1c[nH]c2ccc(-c3ccnc(Nc4ccc(NC(=O)c5cccc(F)c5)c(CN5CCOCC5)c4)n3)cc12`, for which the growth in the experiment with HCT-15 colon is 0.545% (active); in the experiment on HT29 colon it was 7.18% (active); with SNB-75 CNS, -56.1% (active); in the experiment with SNB-19 CNS it was 0.141% (active); with U251 CNS, 8.5% (active); in the experiment on PC-3 prostate it was -0.531% (active). Also, the growth in the experiment with SK-MEL-5 melanoma is -74% (active); in the experiment on UACC-62 melanoma it was -41.2% (active); in the experiment with LOX IMVI melanoma, -3.87% (active); with SK-MEL-28 melanoma, 1.85% (active); with SK-MEL-2 melanoma, -15.6% (active); in the experiment on EKVX NSCLC, -24.1% (active). For the same molecule, the growth is -4.7% (active) in the experiment on SN12C renal; 2.38% (active) in the experiment with UO-31 renal; 1.22% (active) in the experiment with TK-10 renal; -12.1% (active) with ACHN renal; -1.58% (active) with CAKI-1 renal; -62.8% (active) with A498 renal. In addition, the growth in the experiment with CCRF-CEM leukemia is 2.24% (active); in the experiment with MOLT-4 leukemia, 1.65% (active).

On to `Clc1ccc(C2CC(c3cccc(Nc4ccncc4)c3)=NN2c2cc(Cl)cc(Cl)c2)cc1` (centres undefined), for which the growth is -25.2% (active) in the experiment on HCT-15 colon; 5.22% (active) in the experiment with HT29 colon; 82.8% in the experiment on SNB-75 CNS; 89.2% in the experiment on SNB-19 CNS; 0.417% (active) in the experiment with U251 CNS; 48.9% with PC-3 prostate. The growth with SK-MEL-5 melanoma is 88.9%; in the experiment on UACC-62 melanoma, 101%; in the experiment on LOX IMVI melanoma, -44.6% (active); in the experiment with SK-MEL-28 melanoma, 74.2%; with SK-MEL-2 melanoma, 107%; in the experiment on EKVX NSCLC it was 74.3%. The growth in the experiment with SN12C renal is 76.3%; with UO-31 renal, 71.2%; in the experiment with TK-10 renal, 94.8%; in the experiment on ACHN renal it was 77.2%; in the experiment with CAKI-1 renal it was 55.3%; in the experiment with A498 renal, 85.6%. Also, the growth in the experiment on CCRF-CEM leukemia was 11.3%; in the experiment on MOLT-4 leukemia, 7.7% (active).

For `CC(=O)NCCCS(=O)(=O)O`, the growth with HCT-15 colon was 103%; in the experiment with HT29 colon, 98.4%; in the experiment on SNB-75 CNS, 98.7%; in the experiment on SNB-19 CNS, 103%; in the experiment with U251 CNS, 102%; with PC-3 prostate it was 83.9%. The growth was 120% in the experiment with SK-MEL-5 melanoma; 101% in the experiment with UACC-62 melanoma; 94.4% in the experiment on LOX IMVI melanoma; 107% in the experiment on SK-MEL-28 melanoma; 101% in the experiment on SK-MEL-2 melanoma; 98.6% in the experiment on EKVX NSCLC. The growth in the experiment on SN12C renal is 88.3%; in the experiment on UO-31 renal, 83.9%; with TK-10 renal it was 102%; in the experiment on ACHN renal, 98.2%; in the experiment on CAKI-1 renal, 88.5%; with A498 renal it was 93.4%. The growth with CCRF-CEM leukemia is 106%; in the experiment with MOLT-4 leukemia, 104%.

On to `C=C(C)[C@@H]1CC[C@]2(C(=O)NCCCN(CCC#N)CCC#N)CC[C@]3(C)[C@H](CC[C@@H]4[C@@]5(C)CCC(=O)C(C)(C)[C@@H]5CC[C@]43C)[C@@H]12`, for which the growth in the experiment with HCT-15 colon was 101%; in the experiment with HT29 colon, 99.1%; with SNB-75 CNS it was 92%; in the experiment with SNB-19 CNS, 98.9%; with U251 CNS it was 94.1%; with PC-3 prostate, 94.4%. The growth was 102% in the experiment on SK-MEL-5 melanoma; 99.6% with UACC-62 melanoma; 101% in the experiment with LOX IMVI melanoma; 107% with SK-MEL-28 melanoma; 105% in the experiment with SK-MEL-2 melanoma; 91% in the experiment on EKVX NSCLC. The growth is 98.2% in the experiment with SN12C renal; 87.3% with UO-31 renal; 98.4% in the experiment with TK-10 renal; 107% in the experiment on ACHN renal; 94.4% in the experiment on CAKI-1 renal; 102% with A498 renal. Moreover, the growth in the experiment on CCRF-CEM leukemia is 106%; with MOLT-4 leukemia, 110%.

In the case of `O=C1Nc2c(ccc(Cl)c2Cl)/C1=C/c1ccc(O)cc1`, the growth in the experiment on HCT-15 colon is 90.8%; with HT29 colon, 94.7%; in the experiment on SNB-75 CNS, 56.7%; in the experiment on SNB-19 CNS it was 68.8%; in the experiment on U251 CNS, 83.8%; in the experiment with PC-3 prostate it was 98.1%. Further, the growth in the experiment on SK-MEL-5 melanoma was 87.1%; in the experiment with UACC-62 melanoma, 76.7%; in the experiment with LOX IMVI melanoma, 63.7%; in the experiment on SK-MEL-28 melanoma, 123%; in the experiment with SK-MEL-2 melanoma, 108%; in the experiment with EKVX NSCLC, 62.1%. Also, the growth with SN12C renal was 97.4%; in the experiment with UO-31 renal it was 61.8%; in the experiment with TK-10 renal, 101%; in the experiment on ACHN renal it was 87.6%; with CAKI-1 renal it was 59.7%; in the experiment on A498 renal, 115%. For the same molecule, the growth in the experiment with MOLT-4 leukemia was 77.3%.

For the origin of these results see PubChem BioAssay (NCI).
